Results filed as inconclusive are left out. Active and inactive are the calls of the source. Calls come from the whole dose curve; as a rule, active = well fitted curve in the direction sought with a large enough effect; inconclusive = small, poorly fitted or top-dose-only effect, or another doubt; inactive = no such curve, though single readings can be large; an effect the other way counts as inactive or inconclusive.
Experiments:
[1] = qHTS of pediatric cancer cell lines to identify multiple opportunities for drug repurposing: Primary screen for U-2 OS cells (AID 1347096); note: nearly all actives have a fitted effect of over 50% in size
How it was run: (§1)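 Cells (500-1,000/well) in growth media were settled 5 h at 37 degrees C, then given compounds for 48 h. Viability was read as CellTiter-Glo luminescence. Primary runs used MIPE at 11 points (0.78 nM-46 µM) and NPC at 8 points (0.59 nM-46 µM); follow-ups used 11 points.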

[2] = qHTS of pediatric cancer cell lines to identify multiple opportunities for drug repurposing: Primary screen for Saos-2 cells (AID 1347097); note: nearly all actives have a fitted effect of over 40% in size; note: potency is the fitted concentration of half-maximal effect
How it was run: (§2)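 Plated cells (500-1,000 per well, growth media) were allowed to settle for 5 hours, treated with compound dilutions for 48 hours, then lysed with CellTiter-Glo for 15 min at room temperature before luminescence reading.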

[3] = qHTS of pediatric cancer cell lines to identify multiple opportunities for drug repurposing: Primary screen for LAN-5 cells (AID 1347100); note: potency is the fitted concentration of half-maximal effect
How it was run: as §1

[4] = qHTS of pediatric cancer cell lines to identify multiple opportunities for drug repurposing: Primary screen for Rh18 cells (AID 1347102); note: nearly all actives have a fitted effect of over 65% in size; note: potency is the fitted concentration of half-maximal effect
How it was run: as §1

[5] = qHTS of pediatric cancer cell lines to identify multiple opportunities for drug repurposing: Primary screen for RD cells (AID 1347104); note: nearly all actives have a fitted effect of over 55% in size; note: potency is the fitted concentration of half-maximal effect
How it was run: as §2

[6] = qHTS of pediatric cancer cell lines to identify multiple opportunities for drug repurposing: Primary screen for MG 63 (6-TG R) cells (AID 1347105); note: nearly all actives have a fitted effect of over 50% in size; note: potency is the fitted concentration of half-maximal effect
How it was run: as §2

[7] = qHTS of pediatric cancer cell lines to identify multiple opportunities for drug repurposing: Primary screen for control Hh wild type fibroblast cells (AID 1347106);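 note: series mostly up to about 46 µM; a drop in luminescence marks cytotoxicity and a rise apparent proliferation; nearly all actives have a fitted effect of over 55% in size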
How it was run: as §1

[8] = qHTS of pediatric cancer cell lines to identify multiple opportunities for drug repurposing: Primary screen for Rh41 cells (AID 1347108); note: nearly all actives have a fitted effect of over 70% in size; note: potency is the fitted concentration of half-maximal effect
How it was run: as §2

[9] = qHTS of pediatric cancer cell lines to identify multiple opportunities for drug repurposing: Confirmatory screen for NB1643 cells (AID 1347109); note: potency is the fitted concentration of half-maximal effect; nearly all actives have a fitted effect of over 45% in size
How it was run: as §1

[10] = qHTS of pediatric cancer cell lines to identify multiple opportunities for drug repurposing: Confirmatory screen for A673 cells (AID 1347110);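 note: potency is the fitted concentration of half-maximal effect; cells exposed to compound for 48 h before the viability read; nearly all actives have a fitted effect of over 65% in size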
How it was run: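 Viability was read as ATP luminescence (CellTiter-Glo) after 48 h of compound exposure at 37 C in A673 cells seeded at 500-1,000/well. Titrations reached 46 uM final, with 11 points in the confirmatory screen. Concentration-response curves were fitted directly.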

[11] = qHTS of pediatric cancer cell lines to identify multiple opportunities for drug repurposing: Confirmatory screen for SK-N-MC cells (AID 1347111);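 note: potency is the fitted concentration of half-maximal effect; cells exposed to compound for 48 h before the readout; nearly all actives have a fitted effect of over 70% in size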
How it was run: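 Metabolically active cells were quantified by ATP-dependent luminescence (CellTiter-Glo, 15 min at room temperature) following 48 h treatment. Cells had been plated at 500-1,000 per well and settled for 5 h beforehand.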

[12] = qHTS of pediatric cancer cell lines to identify multiple opportunities for drug repurposing: Confirmatory screen for BT-12 cells (AID 1347112); note: nearly all actives have a fitted effect of over 55% in size; note: potency is the fitted concentration of half-maximal effect
How it was run: as §1

[13] = qHTS of pediatric cancer cell lines to identify multiple opportunities for drug repurposing: Confirmatory screen for LAN-5 cells (AID 1347113); note: potency is the fitted concentration of half-maximal effect; nearly all actives have a fitted effect of over 65% in size
How it was run: as §1

[14] = qHTS of pediatric cancer cell lines to identify multiple opportunities for drug repurposing: Confirmatory screen for DAOY cells (AID 1347114); note: nearly all actives have a fitted effect of over 65% in size; note: potency is the fitted concentration of half-maximal effect
How it was run: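 Viability measured as metabolically active cells via CellTiter-Glo luminescence following 48 hours of compound exposure, 11-point dilutions in confirmatory testing. 500-1,000 cells/well plated 5 hours before dosing; controls were DMSO and 2.3 µM bortezomib.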

[15] = qHTS of pediatric cancer cell lines to identify multiple opportunities for drug repurposing: Confirmatory screen for NB-EBc1 cells (AID 1347115);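 note: potency is the fitted concentration of half-maximal effect; cells exposed to compound for 48 h before the viability read; nearly all actives have a fitted effect of over 45% in size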
How it was run: as §1

[16] = qHTS of pediatric cancer cell lines to identify multiple opportunities for drug repurposing: Primary screen for SK-N-SH cells (AID 1347098); note: nearly all actives have a fitted effect of over 65% in size; note: potency is the fitted concentration of half-maximal effect
How it was run: (§3)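 Cells (500-1,000/well) rested 5 h, then received compounds for 48 h; metabolically active cells were measured by CellTiter-Glo luminescence. Final concentrations spanned up to 46 µM (MIPE, 11-point) or 0.59 nM-46 µM (NPC, 8-point) in primary screens, 11-point in follow-ups.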

[17] = qHTS of pediatric cancer cell lines to identify multiple opportunities for drug repurposing: Primary screen for NB1643 cells (AID 1347099); note: nearly all actives have a fitted effect of over 50% in size; note: potency is the fitted concentration of half-maximal effect
How it was run: as §2

[18] = qHTS of pediatric cancer cell lines to identify multiple opportunities for drug repurposing: Primary screen for Rh30 cells (AID 1347107); note: nearly all actives have a fitted effect of over 75% in size; note: potency is the fitted concentration of half-maximal effect
How it was run: as §1

[19] = qHTS of pediatric cancer cell lines to identify multiple opportunities for drug repurposing: Primary screen for BT-12 cells (AID 1347101); note: nearly all actives have a fitted effect of over 25% in size; note: potency is the fitted concentration of half-maximal effect
How it was run: as §3

[20] = qHTS of pediatric cancer cell lines to identify multiple opportunities for drug repurposing: Primary screen for OHS-50 cells (AID 1347103); note: potency is the fitted concentration of half-maximal effect; nearly all actives have a fitted effect of over 40% in size
How it was run: as §3

Structure (SMILES)	Potency [1]	Potency [2]	Potency [3]	Potency [4]	Potency [5]	Potency [6]	Potency [7]	Potency [8]	Potency [9]	Potency [10]	Potency [11]	Potency [12]	Potency [13]	Potency [14]	Potency [15]	Potency [16]	Potency [17]	Potency [18]	Potency [19]	Potency [20]
COc1c(OCCCN2CCOCC2)ccc2c3n(c(=NC(=O)c4cnc(N)nc4)nc12)CCN3	inactive	51.2 nM (active)	407 nM (active)	81.2 nM (active)	72.4 nM (active)	40.7 nM (active)	inactive	102 nM (active)	2290 nM (active)	1020 nM (active)	1020 nM (active)	inactive	644 nM (active)	inactive	2570 nM (active)	–	–	–	–	–
CC(=O)Nc1sc2c(c1-c1nc3ccccc3s1)CNC2	inactive	–	10500 nM (active)	–	–	inactive	inactive	–	–	–	–	–	–	–	–	1210 nM (active)	5260 nM (active)	–	–	–
CCCn1c(=O)c2[nH]c(-c3cnn(Cc4cccc(C(F)(F)F)c4)c3)nc2n(CC)c1=O	inactive	–	inactive	inactive	inactive	–	inactive	inactive	–	–	–	–	–	–	–	inactive	inactive	inactive	–	–
COC(=O)Nc1nc2ccc(C(=O)c3ccc(F)cc3)cc2[nH]1	inactive	526 nM (active)	209 nM (active)	inactive	743 nM (active)	590 nM (active)	inactive	–	2330 nM (active)	1310 nM (active)	1310 nM (active)	8270 nM (active)	–	1170 nM (active)	–	–	–	inactive	1720 nM (active)	968 nM (active)
COc1ccc(C=Cc2cc(OC)c(OC)c(OC)c2)cc1O	inactive	935 nM (active)	1 nM (active)	–	–	inactive	–	–	–	18.5 nM (active)	16.5 nM (active)	–	52.2 nM (active)	73.7 nM (active)	14.7 nM (active)	–	–	inactive	–	1 nM (active)
NC(=O)c1c(OCc2c(F)cc(Br)cc2F)nsc1NC(=O)NCCCCN1CCCC1	inactive	inactive	–	–	18700 nM (active)	5900 nM (active)	–	18700 nM (active)	–	–	–	–	–	–	–	–	inactive	20900 nM (active)	27300 nM (active)	24300 nM (active)
O=C(O)Cn1nnc(-c2cc(N3CCC(Oc4cc(F)ccc4Br)CC3)no2)n1	inactive	inactive	inactive	inactive	–	inactive	inactive	inactive	–	–	–	–	–	–	–	–	inactive	inactive	inactive	–
